Sampled rows, rich in hits. Any-hit rate of the full collection: about 7.4%.
SMN2 splice up: SMN2 splice variant enhancement | HEK293 SMN2-luciferase splicing reporter, luminescence, 30-36 h | Potency, µM (titrated, usually from 46.1 µM), hits mostly activators | 210,000 compounds, 2.8% hits | AID 1458; also: nearly all actives have a fitted effect of over 55% in size
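qHTS luciferase splicing reporter: luminescence rises when SMN2 exon 7 is included in transfected HEK293 cells. Compound exposure lasted 30-36 h at 37C, with 4.5 mM final sodium butyrate as control, followed by a ONE-Glo read.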
NPC1 prom act: activates the NPC1 promoter | Huh7 NPC1 promoter luciferase reporter, 24 h | Potency, µM (doses to about 9.22 µM), usual class: activators | 320,000 compounds, 2.4% hits; also: nearly all actives have a fitted effect of over 60% in size
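Quantitative HTS used a cell-based reporter: Huh7 cells stably bearing the NPC1 promoter upstream of luciferase were treated with compounds for 24 h, and promoter activation was read as luminescence.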
ELG1 genotoxic: genotoxicity induction in ELG1-luciferase HEK293T cells; 330,000 compounds, 1.3% hits; HEK293T ELG1-luciferase reporter, luminescence, 16 h; Potency, µM (highest dose often 46 µM), most hits filed as activators; AID 504466; also: nearly all actives have a fitted effect of over 60% in size
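DMSO vehicle served as control against compound-treated ELG1-luciferase HEK293T cells; exposure lasted 16 hr at 37 °C and 5% CO2, followed by ONE-Glo luminescence detection after 30 min.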
KinaseGlo FLuc: blocks Kinase-Glo luciferase, a counter-screen artifact. Q27757. Kinase-Glo luciferase, ATP luminescence, 8 min. AID 1379. 200,000 compounds, 0.28% hits. Potency, µM (top dose mostly 38.3 µM), usual class: inhibitors; also: nearly all actives have a fitted effect of over 60% in size
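Recombinant Kinase-Glo luciferase, 10 uM ATP (linear range), luciferin; imidazole pH 7.2 / KCl / MgCl2 / Tween / BSA buffer; 8 min RT; luminescence.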
Rab9 prom act: activates the Rab9 promoter. Huh7 Rab9 promoter-luciferase reporter, luminescence, 24 h. Potency, µM (highest dose often 9.22 µM), usual class: activators. AID 485297. 320,000 compounds, 2.8% hits; also: nearly all actives have a fitted effect of over 60% in size
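Measured in stably transfected Huh7 cells bearing a Rab9 promoter–luciferase construct: 24 h compound treatment at 37 °C, followed by luminescence detection.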
FLuc counter: firefly luciferase modulation, counter-screen for miR-21 project; purified FLuc, Km substrates, luminescence inhibition; Potency, µM (titrated, usually from 57.5 µM), hits mostly inhibitors; 360,000 compounds, 6.9% hits; AID 588342; also: nearly all actives have a fitted effect of over 55% in size
Target sequence (P08659 whole entry, looked up): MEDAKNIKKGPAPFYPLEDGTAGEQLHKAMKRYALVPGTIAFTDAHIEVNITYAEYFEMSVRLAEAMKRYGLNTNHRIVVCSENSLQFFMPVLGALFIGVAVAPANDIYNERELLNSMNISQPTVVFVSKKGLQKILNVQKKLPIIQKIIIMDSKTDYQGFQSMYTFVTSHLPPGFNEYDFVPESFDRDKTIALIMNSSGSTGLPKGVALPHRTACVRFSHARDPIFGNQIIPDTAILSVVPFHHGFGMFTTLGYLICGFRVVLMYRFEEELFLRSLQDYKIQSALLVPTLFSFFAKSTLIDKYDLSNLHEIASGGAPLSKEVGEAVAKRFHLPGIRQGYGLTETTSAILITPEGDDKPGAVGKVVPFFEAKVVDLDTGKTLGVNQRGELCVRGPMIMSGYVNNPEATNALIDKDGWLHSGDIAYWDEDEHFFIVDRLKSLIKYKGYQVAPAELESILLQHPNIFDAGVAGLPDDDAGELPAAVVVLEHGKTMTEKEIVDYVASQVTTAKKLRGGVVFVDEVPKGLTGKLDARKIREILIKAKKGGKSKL
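Purified P. pyralis luciferase, 10 nM final, with Km-level 10 uM D-luciferin and 10 uM ATP in 50 mM Tris acetate pH 7.5, 10 mM Mg acetate, 0.01% Tween-20, 0.05% BSA; 6-point qHTS titration about 60 µM downward; luminescence read.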
Numbers stand for hits; - = inactive; ? = inconclusive; . = no result shown; ! = a repeat was not active; [ ] = remark or other dose. Calls follow the shape of the dose curve; as a rule, active = well fitted curve in the direction sought with a large enough effect; inconclusive = small, poorly fitted or top-dose-only effect, or another doubt; inactive = no such curve, though single readings can be large; an effect the other way counts as inactive or inconclusive.

SMILES	SMN2 splice up	NPC1 prom act	ELG1 genotoxic	KinaseGlo FLuc	Rab9 prom act	FLuc counter
Cc1ccc(-c2nn(Cc3ccccc3)cc2C=O)cc1C	-	-	-	-	-	27µM
CC(C)c1ccc(-n2c(O)c(/C=N/NC(=O)c3ccccc3O)c(=O)[nH]c2=S)cc1	.	-	-	.	-	27µM
CCOc1ccc(CCNC(=O)c2ccc(CS(=O)(=O)c3ccccc3C)o2)cc1OCC	-	.	.	.	.	-
Cc1nn(CC(C)C)c(Cl)c1C(=O)NC1CCC(C)CC1 (configuration not stated)	.	2.2µM	9.2µM	.	4µM	8.5µM
CN1CCN(Cc2ccc3ccccc3c2)CC1	.	-	-	.	-	-
CC1=NN(c2ccccc2)C(=O)C1/C=C1\C(=O)NC(=O)N(c2cc(C)cc(C)c2)C1=O (configuration not stated)	-	-	-	-	-	9.5µM
COc1cccc(N=Nc2c(O)[nH]c(=S)[nH]c2=O)c1	.	-	?	.	?	13µM
Cc1c(C(=O)N2CCOCC2)sc2nc(-c3ccccc3)cn12	?	4µM	?	-	2.5µM	17µM
CC(=O)n1cc(C=C2C(=O)NC(=O)NC2=O)c2ccccc21	.	-	-[9.26 µM]	.	-	15µM
O=C1NC(=O)N(c2cccc(Br)c2)C(=O)/C1=C/c1ccsc1	.	-	-	.	-	17µM
Nc1ccccc1O.O.O=C(O)[C@H]1[O][Sb][O][C@H]1C(=O)O	-[9.22 µM]	.	.	-[7.66 µM]	.	.
CN(C)C(=O)Oc1cccc(NC(=O)c2ccccc2C(F)(F)F)c1	.	-	-	.	-	-
CC1=NN(c2ccccc2)C(=O)C1/C=C1/C(=O)NC(=O)N(c2cccc(C)c2)C1=O (configuration not stated)	-	-	-	-	-	13µM
NC1(P(=O)(O)O)CCCCC1	-[9.22 µM]	.	.	-[7.66 µM]	.	.
NC(=O)c1cccc(-c2cccc(OC(=O)NC3CCCCC3)c2)c1	.	-	-	.	-	?
O=C(O)/C=C\C(=O)Nc1ccc(Oc2ccc(Br)cc2)cc1	-	-	-	-	-	19µM
N=C(N)n1cc(/C=N\N=C(N)N)cn1	-[9.22 µM]	.	.	-[7.66 µM]	.	.
Cc1ccc(CNC(=O)c2ccccc2NC(=O)c2nsc3ccccc23)cc1	.	.	.	.	.	17µM
Cc1cc2c(C(C)C)c(O)c(O)c(C=O)c2c(O)c1-c1c(C)cc2c(C(C)C)c(O)c(O)c(C=O)c2c1O	-	-	?	-	-	13µM!
CCOc1ccc(-c2cc(C(=O)N3CCN(c4cccc(C(F)(F)F)c4)CC3)c3ccccc3n2)cc1	.	.	.	.	.	2.4µM
c1cncc(CNc2cc(-c3ccc4c(c3)OCO4)ncn2)c1	10µM	.	.	-	.	.
COc1cc(/C=C/c2nc3ccccc3c(=O)n2-c2ccccc2O)ccc1O	.	-	-	.	-	17µM
Cc1cc(/C=C2\C(=O)NC(=O)N(C)C2=O)c(C)n1-c1ccc2c(c1)OCO2	-	-	-	-	-	1.3µM
CC(C)(C)n1cc(C(=O)c2ccc3ccccc3c2O)cn1	-	0.45µM	?	-	0.56µM	0.67µM
CCCCOC(C)=O	-	.	.	.	.	.
SMILES	SMN2 splice up	NPC1 prom act	ELG1 genotoxic	KinaseGlo FLuc	Rab9 prom act	FLuc counter
CN(C)S(=O)(=O)c1ccc(C(=O)NCCSc2c(-c3ccccc3)[nH]c3ccccc23)cc1	-	.	.	.	.	-
COc1ccc2c(c1)NP(=S)(Oc1ccccc1)N2 (configuration not stated)	.	-	?	.	-	6.7µM
Cc1ccc([N+](=O)[O-])cc1C	-	.	.	.	.	.
Cc1ccc2scc(N3CCN(C)CC3)c(=O)c2c1	.	.	.	.	.	12µM
O=C1NC(=O)C(=Cc2ccc(-c3cc(Cl)ccc3[N+](=O)[O-])o2)C(=O)N1	-	-	-	-	-	15µM
CC(=O)c1ccc(NC(=O)c2cc(CC(C)C)on2)cc1	-	-	18µM	-	-	?
NS(=O)(=O)c1ccc(-c2ccc([As](=O)(O)O)cc2)cc1	-[9.22 µM]	.	.	-[7.66 µM]	.	.
O=C(O)Cc1ccc([N+](=O)[O-])cc1[N+](=O)[O-]	-[9.22 µM]	.	.	-[7.66 µM]	.	.

Screening data from PubChem BioAssay.
